Here are results for 13 molecules from PubChem BioAssay (NCI).

This is part of a sample that, as a whole, favours compounds with a hit. Of some 83,000 tested, about 20% had one in any assay.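 Assay: single dose, 48 h. Readout: percent growth (0 = no net growth; negative = cell death). Active: <10.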 A number with no mark means an inactive call. Active and inactive are the calls of the source.

Some test systems named below: SK-MEL-2 melanoma; EKVX NSCLC; SN12C renal; UO-31 renal; TK-10 renal; ACHN renal; CAKI-1 renal; A498 renal; CCRF-CEM leukemia; MOLT-4 leukemia.
Assay in all cases: NCI-60 one-dose screen, 48 h (100 = growth as untreated, 0 = no growth, -100 = all killed)
What all share (settings): 10 µM unless noted

On to `CC(=O)/C(=C/c1cccc(Cl)c1)C(=O)c1ccccc1`, for which the growth in the experiment on SK-MEL-2 melanoma is 94.9%; in the experiment with EKVX NSCLC it was 98.6%; with SN12C renal it was 100%; in the experiment on UO-31 renal, 72.1%; in the experiment with TK-10 renal, 96.6%; in the experiment on ACHN renal, 88.6%. Further, the growth in the experiment on CAKI-1 renal was 95.3%; with A498 renal, 119%; in the experiment with CCRF-CEM leukemia, 40.2%.
On to `c1ccc(-c2nc(N3CCOCC3)c3c4c(sc3n2)CCCCC4)nc1`, for which the growth with SK-MEL-2 melanoma is 61.7%; in the experiment with EKVX NSCLC it was 50.1%; in the experiment with SN12C renal it was 69%; with UO-31 renal, 35.7%; with TK-10 renal it was 45.1%; in the experiment on ACHN renal, 65.1%. Moreover, the growth with CAKI-1 renal is 46.2%; in the experiment with A498 renal it was 9.92% (active); with CCRF-CEM leukemia, 79.9%; with MOLT-4 leukemia, 58.9%.
Consider `CC[C@@H](C)OC(=O)c1nn(C(C)=O)c2ccccc12`, for which the growth is 107% in the experiment on SK-MEL-2 melanoma; 101% in the experiment on EKVX NSCLC; 102% in the experiment on SN12C renal; 92.9% with UO-31 renal; 105% with TK-10 renal; 108% in the experiment on ACHN renal. Besides, the growth with CAKI-1 renal was 97.8%; in the experiment with A498 renal, 99.2%; in the experiment on CCRF-CEM leukemia, 103%; in the experiment with MOLT-4 leukemia, 123%.
On to `CC1CN(C(C)C)C(=S)N(c2ccccc2)C1=O` (stereo unspecified), for which the growth with SK-MEL-2 melanoma was 98.5%; with EKVX NSCLC, 88.6%; with SN12C renal, 101%; in the experiment on UO-31 renal it was 84.6%; with TK-10 renal, 112%; with ACHN renal, 100%. Moreover, the growth with CAKI-1 renal was 68.9%; with A498 renal it was 101%; in the experiment on CCRF-CEM leukemia, 90.6%; in the experiment on MOLT-4 leukemia, 90%.
Turning to `Nc1cc(O)cc2cccnc12`, the growth is 110% with SK-MEL-2 melanoma; 104% in the experiment on EKVX NSCLC; 72.5% in the experiment with SN12C renal; 48.1% with UO-31 renal; 104% in the experiment on TK-10 renal; 77.3% in the experiment with ACHN renal. Moreover, the growth was 80.1% in the experiment on CAKI-1 renal, 118% with A498 renal, 86.6% in the experiment with CCRF-CEM leukemia and 93% with MOLT-4 leukemia.
For `CCN(CC)CC(C)Nc1ccc([N+](=O)[O-])c2sc3ccccc3c(=O)c12` (stereo unspecified), the growth in the experiment on SK-MEL-2 melanoma was 26.8%; in the experiment on EKVX NSCLC, 34.5%; with SN12C renal, 37.2%; in the experiment on UO-31 renal it was 0.595% (active); in the experiment with TK-10 renal, 49.5%; in the experiment with ACHN renal, 7.58% (active). In addition, the growth in the experiment with CAKI-1 renal is 18.1%; in the experiment on A498 renal it was 29.8%; with CCRF-CEM leukemia, 15.2%; with MOLT-4 leukemia it was -24% (active).
On to `Oc1ccccc1N=Cc1c(O)ccc2ccccc12`, for which the growth with SK-MEL-2 melanoma was 62.4%; with EKVX NSCLC, 63.2%; in the experiment with SN12C renal it was 65.3%; in the experiment with UO-31 renal, 57%; in the experiment with TK-10 renal it was 119%; with ACHN renal, 59.3%. The growth is 47.6% in the experiment on CAKI-1 renal, 64.8% in the experiment on A498 renal, 32.5% in the experiment with CCRF-CEM leukemia and 37.1% in the experiment on MOLT-4 leukemia.
Turning to `CC1(C)CC(=O)C(c2c(-c3ccccc3)[nH]c3[nH]c(=S)[nH]c(=O)c23)=C(O)C1`, the growth is 94.7% in the experiment with SK-MEL-2 melanoma; 89.8% with EKVX NSCLC; 99% with SN12C renal; 90.9% with UO-31 renal; 107% with TK-10 renal; 97.3% in the experiment on ACHN renal. For the same molecule, the growth is 125% in the experiment with CAKI-1 renal, 100% with A498 renal and 92% with CCRF-CEM leukemia.
As for `C=C(CN1CCN(c2cccc(C(F)(F)F)n2)CC1)c1ccc(C(=O)Nc2ccccc2N)cc1`, the growth in the experiment with SK-MEL-2 melanoma was -9.9% (active); with EKVX NSCLC it was 47.2%; in the experiment on SN12C renal, 15.5%; with UO-31 renal, 12%; with TK-10 renal it was 41.6%; in the experiment on ACHN renal, 34%. In addition, the growth in the experiment on CAKI-1 renal is 14.3%; with A498 renal it was 35.6%; with CCRF-CEM leukemia, -32.1% (active); with MOLT-4 leukemia, -14.5% (active).
For the molecule `COc1ccc(-c2cc(-c3cccnc3)nc3sc4c(=O)n(-c5ccc(C)cc5)nnc4c23)cc1OC`, the growth in the experiment on SK-MEL-2 melanoma was 107%; with EKVX NSCLC, 103%; in the experiment with SN12C renal it was 94.6%; in the experiment on UO-31 renal, 81.1%; with TK-10 renal, 115%; in the experiment with ACHN renal, 93.7%. Besides, the growth was 83.1% with CAKI-1 renal, 88.8% with A498 renal and 104% with CCRF-CEM leukemia.
For the molecule `CCN(CC)CC(O)c1cc(-c2ccc(Cl)cc2)nc2c(C)c(Cl)ccc12` (stereo unspecified), the growth in the experiment on SK-MEL-2 melanoma is -68.8% (active); in the experiment with EKVX NSCLC, -63.1% (active); in the experiment on SN12C renal it was -86.4% (active); with UO-31 renal it was -78.8% (active); in the experiment with TK-10 renal, -92.5% (active); in the experiment on ACHN renal, -93.2% (active). Moreover, the growth is -100% (active) with CAKI-1 renal, -36.4% (active) in the experiment with A498 renal, -37.4% (active) in the experiment on CCRF-CEM leukemia and -72.4% (active) in the experiment on MOLT-4 leukemia.
`O=C(/C=C/c1cccc(Br)c1)c1ccccc1`: the growth with SK-MEL-2 melanoma was 93.3%; with EKVX NSCLC, 88%; in the experiment with SN12C renal, 96.6%; with UO-31 renal it was 71.1%; with TK-10 renal, 69.7%; with ACHN renal it was 95.7%. In addition, the figures for the growth in the experiment on CAKI-1 renal, in the experiment on A498 renal and in the experiment on CCRF-CEM leukemia were 90.6%, 87.5% and 86.2%, respectively.
For the molecule `O=C(Cn1cc(CN2C(=O)c3ccccc3S2(=O)=O)nn1)Nc1ccc([N+](=O)[O-])cc1Cl`, the growth in the experiment with SK-MEL-2 melanoma was 91.9%; with EKVX NSCLC, 103%; in the experiment on SN12C renal, 94.3%; in the experiment with UO-31 renal, 82.7%; with TK-10 renal, 112%; in the experiment with ACHN renal, 95.3%. For the same molecule, the growth with CAKI-1 renal is 91.8%; in the experiment on A498 renal it was 103%; in the experiment with CCRF-CEM leukemia, 93.4%; in the experiment on MOLT-4 leukemia, 96.5%.
